# Target: HNRNPC (UniProt P07910)
# Settings: DSSO, in cells
substance,measurement,value
"HNRNPR, O43390",cross-linked residues,K374 - K8

# Reference: article PMC13423814
